Source: PubChem BioAssay (NCI)
Values joined by “and” are separate entries in the source; they are usually repeats but may differ in a detail not shown here. Identical values can stand only once. Compounds without any hit were thinned out: in the full panel of roughly 83,000, 20% have a hit.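 The endpoint reported here, percent growth, reads 100 for growth as untreated, 0 for no net growth and -100 for all cells dead.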 Active and inactive are the calls of the source. How the source made its calls: active means growth percent below 10; inactive means the rest.

These compounds were tested on MDA-MB-468 breast (assay: NCI-60 one-dose screen, 48 h (100 = growth as untreated, 0 = no growth, -100 = all killed)). Settings: 10 µM unless noted.

Row | SMILES | growth
1 | CC(=O)Oc1ccc(Cl)cc1 | 93.6% (inactive)
2 | CC(=O)[C@H]1CC[C@H]2[C@@H]3CC[C@H]4C[C@H](N)CC[C@]4(C)[C@H]3CC[C@]12C | 64.1% (inactive)
3 | CC(=O)O[C@H]1C(=O)[C@@]2(C)[C@H]([C@H](OC(=O)c3ccccc3)[C@]3(O)C[C@H](OC(=O)[C@H](OC(=O)OC[C@@H]4COC(C)(C)O4)[C@@H](NC(=O)c4ccccc4)c4ccccc4)C(C)=C1C3(C)C)[C@]1(OC(C)=O)CO[C@@H]1C[C@@H]2O | -7.94% (active)
4 | C=CCCCCCCCCC(=O)[O-].C=CCCCCCCCCC(=O)[O-].[Zn+2] | 115% (inactive)
5 | N/C(=N/N=C/c1ccncc1)N[N+](=O)[O-] | 110% (inactive)
6 | CCC1(CCSC#N)C(=O)NC(=O)NC1=O | 107% (inactive)
7 | C[Se]C(=O)c1ccccc1OC(C)=O | 45% (inactive)
8 | ClCCN(CCCl)c1nc(Cl)c(C2CC(c3ccccc3)=NN2c2cc(Cl)cc(Cl)c2)s1 (stereo not given) | 111% (inactive)
9 | Nc1ccc(S(=O)(=O)F)cc1 | 107% (inactive)
10 | CCn1c2ccccc2c2cc(C(=O)c3cccc4c3CCCN4)ccc21 | 96.4% (inactive)
11 | COc1cccc2c1cc([N+](=O)[O-])c1c(C(=O)O)cc3c(c12)OCO3 | -46.6% (active) and 100% (inactive)
12 | CCC(=O)Nc1ccc(Cl)c(Cl)c1 | 101% (inactive)
13 | COC1=CC(=O)O[C@@H](/C=C/c2ccc3c(c2)OCO3)C1 | 103% (inactive)
14 | CCN(CC)CCOc1c(C(C)C)cccc1C(C)C | 88.1% (inactive)
15 | CC1(C)N=C(N)N=C(N)N1c1ccc(CCCCc2ccc(Cl)c(S(=O)(=O)F)c2)c(Cl)c1 | 6.7% (active)
16 | COC(=O)[C@H](Cc1ccccc1)NC(=O)c1csc([C@@H](C[C@H](C(C)C)N(C)C(=O)[C@@H](NC(=O)[C@H]2CCCN2C)C2CC2)OC(C)=O)n1 | -5.59% (active)
17 | O=[N+]([O-])c1cccc([As]=[As]c2cccc([N+](=O)[O-])c2)c1 (stereo not given) | -78.5% (active)
18 | Cn1cc(-c2csc(-c3cn(CCN4CCOCC4)c4ccccc34)n2)c2cccnc21 | 63.3% (inactive)
19 | CCCCCCCCCCCCCCCC[n+]1ccccc1 | -33.2% (active) and -13.9% (active)
20 | O=C(CC1(O)C(=O)Nc2ccccc21)c1ccc(C(=O)NCC2CCC3(CC2)OOC2(CCCCC2)OO3)cc1 (stereo not given) | 53.7% (inactive)

Row | SMILES | growth
21 | CC(C)=CC1C(C(=O)OCc2cccc(Oc3ccccc3)c2)C1(C)C (stereo not given) | 100% (inactive)
22 | C=CCN1C(=O)C(CC)(CCC(C)C)C(=O)NC1=S (stereo not given) | 102% (inactive)
23 | COc1cc2c(cc1OC)CN(C)C(C)C2 (stereo not given) | 97.9% (inactive)
24 | CC(C)(C)N(Cc1ccccc1)N=O | 93.2% (inactive)
25 | C=CC[n+]1ccc(-c2cc[n+](CC=C)cc2)cc1 | 66.6% (inactive)
26 | Oc1cc(N2CC2)c(O)cc1N1CC1 | -62.7% (active)
27 | S=P(SP(=S)(c1ccccc1)c1ccccc1)(c1ccccc1)c1ccccc1 | 101% (inactive)
28 | C=CCOC(=O)C(Br)CC (stereo not given) | 98% (inactive)
29 | O=[N+]([O-])c1cc(Cl)c(Cl)c([N+](=O)[O-])c1Cl | 9.01% (active)
30 | CC1=C(CNO)C2=C(C)C3(CC3)[C@@](C)(O)C(=O)C2=C1 | -62.9% (active)
31 | CNC(=O)Oc1ccccc1-c1ccccc1 | 113% (inactive)
32 | C[C@]12CC[C@@H]3C4=C(CC[C@H]3[C@@H]1CC[C@@H]2O)CC(=O)CC4 | 101% (inactive)
33 | CCCCCCCC[N+]12CN3CN(CN(C3)C1)C2 | 93.4% (inactive)
34 | COc1ccc(/C=C\c2cc(OC)c(OC)c(OC)c2)cc1OCC(=O)Nc1nc2ccc(C(F)(F)F)cc2s1 | 1.38% (active)
35 | C[C@]12CC[C@H]3[C@@H](C[C@@H]4N=C(c5ccc(O)cc5)S[C@@]45C[C@H](O)CC[C@]35C)[C@@H]1CC[C@@H]2O | 81% (inactive)
36 | O=[N+]([O-])c1c(Cl)cc(Cl)c([N+](=O)[O-])c1Cl | 15% (inactive)
37 | CCn1c2ccccc2c2cc(C(=O)c3ccc(C)c4ccccc34)ccc21 | 25.4% (inactive)
38 | Clc1ccc(COC(Cn2ccnc2)c2ccc(Cl)cc2Cl)c(Cl)c1 (stereo not given) | 33.3% (inactive)
39 | CNC(C)Cc1ccccc1 (stereo not given) (tested in a mixture with another compound) | 91.3% (inactive)
40 | C[C@]12CCc3nc(Nc4ccccc4F)sc3C1=CC[C@@H]1[C@@H]2CC[C@]2(C)C(=O)CC[C@@H]12 | 23.7% (inactive)
